E coli Lon inh: inhibitors of E. coli Lon protease, primary screen, biochemical, fluorescence polarization | P0A9M0 | purified E. coli Lon protease | inhibition, % at 7.94 µM | actives 0.42% (n = 360,000) | AID 602123, 2011; in the data active = inhibition above about 13%, passing the limit was not always enough;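 also: 0% = enzyme with probe and DMSO and 100% = no enzyme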
PAFAH2 FP inh: PAFAH2 enzyme inhibitors, primary screen, biochemical, fluorescence polarization, human. Platelet-activating factor acetylhydrolase 2, cytoplasmic (Homo sapiens), Q99487. recombinant PAFAH2, FP-rhodamine activity probe. inhibition, % at 3.39 µM. actives 0.99% (n = 340,000). AID 492956, 2010;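 active = inhibition above the mean over all tested compounds plus 3 SD, cut at about 30% in these data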;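 also: inhibitors block probe labeling of enzyme so polarization drops; 0% = enzyme with DMSO and 100% = wells lacking PAFAH2 protein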
Rin1-Abl PPI inh: inhibitors of Rin1-Abl protein binding, primary screen, biochemical, TR-FRET | Tyrosine-protein kinase ABL1 (Homo sapiens) + Ras and Rab interactor 1 (Homo sapiens), … | inhibition, % at 7.35 µM | actives 0.4% (n = 360,000); in the data active = inhibition above about 5%, passing the limit was not always enough
PAFAH1B2 inh: PAFAH1B2 enzyme inhibitors, primary screen, biochemical, fluorescence polarization, human | Platelet-activating factor acetylhydrolase IB subunit alpha2 (Homo sapiens), P68402 | recombinant PAFAH1B2, FP-rhodamine activity probe | inhibition, % at 3.39 µM | actives 1.2% (n = 340,000) | AID 492953, 2010;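 active = inhibition above the mean of all tested compounds plus 3 SD, cut at about 24% in these data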;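 also: 0% = enzyme with DMSO and 100% = wells lacking PAFAH1B2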
pPAFAH inh: pPAFAH enzyme inhibitors, primary screen, biochemical, fluorescence polarization, human. recombinant pPAFAH, FP-rhodamine probe fluorescence polarization. inhibition, % at 3.39 µM. actives 1.5% (n = 330,000). AID 463082, 2010;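 active = inhibition above the mean inhibition across the screen plus 3 SD, cut at about 25% in these data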;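 also: inhibitors block binding of the rhodamine activity-based probe so polarization drops; 0% = enzyme with DMSO and 100% = wells lacking pPAFAH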
PAFAH1B3 FP inh: PAFAH1B3 enzyme inhibitors, primary screen, biochemical, fluorescence polarization, human; Platelet-activating factor acetylhydrolase IB subunit alpha1 (Homo sapiens), Q15102; recombinant PAFAH1B3, FP-rhodamine probe; inhibition, % at 3.39 µM; actives 0.28% (n = 340,000); AID 492972, 2010;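 active = inhibition above the screen-wide average of all tested compounds plus 3 SD, cut at about 25% in these data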;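 also: 0% = enzyme with DMSO only and 100% = wells lacking PAFAH1B3 protein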
pPAFAH confirm: pPAFAH (PLA2G7) enzyme inhibitors, confirmation, biochemical, fluorescence polarization, human; shares compounds with pPAFAH inh; recombinant pPAFAH, FP-Rh probe fluorescence polarization; inhibition, % at 3.39 µM; actives 72% (n = 2,300); AID 463230, 2010;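 active = mean inhibition of the triplicate above the hit cutoff set for the earlier primary screen, cut at about 25% in these data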;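 also: 0% = enzyme with DMSO and 100% = wells lacking pPAFAH enzyme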
The depositor's hits bear a star; i = inactive; nt = not tested or not shown. Hits are enriched below; roughly 3.1% of the tested compounds scored in any of these assays.

SMILES	E coli Lon inh	PAFAH2 FP inh	Rin1-Abl PPI inh	PAFAH1B2 inh	pPAFAH inh	PAFAH1B3 FP inh	pPAFAH confirm
COC(=O)c1cc(NS(=O)(=O)c2ccc(N3CCOCC3)c([N+](=O)[O-])c2)cc(C(=O)OC)c1	-6	5	-5	-1	5	5	nt
CC(C)(C)S(=O)(=O)/C(C#N)=N/Nc1ccc(Cl)cc1	1	2	6	6	35*	10	37*
COc1ccc(S(=O)(=O)N2CCN(C(=O)c3cc4c(s3)CCC4)CC2)cc1	-1	25	-2	6	43*	13	34*
Cc1ccc(S(=O)(=O)N2CCC[C@H]2C(=O)OCC(=O)Nc2ccc3c(c2)OCO3)cc1	-7	5	5	2	7	8	nt
O=C(O)c1cc(-c2ccc(/C=C3\NC(=O)N(c4ccc(Cl)cc4)C3=O)o2)ccc1Cl	-13	22	1	7	37*	11	23
CCN(C(=O)C(C)N1C(=O)/C(=C/c2ccco2)SC1=S)C1CCS(=O)(=O)C1 (stereo unspecified)	2	0	6	0	44*	8	7
CCOC(=O)c1c(-c2ccccc2)csc1NC(=O)/C(C#N)=C/c1ccc(O)c(OC)c1	i	14	-4	8	40*	21	22
COc1ccc2cc(C3=CC(=O)CC(C)(C)C3=O)ccc2c1	5	nt	-1	nt	nt	nt	nt
COP(=O)(OC)c1nc(-c2cccc3ccccc23)oc1NCCc1ccccc1	-4	4	0	3	38*	8	31*
CC(=O)OCC(=O)C1(O)CCC2C3CCC4=CC(=O)CCC4(C)C3(F)C(O)CC21C (stereo unspecified)	-3	3	4	8	nt	2	nt
CCn1c(=O)n(CC(=O)Nc2ccc(F)cc2)c(=O)c2ccccc21	-7	-5	3	-1	-1	-1	nt
Cc1ccc(C)c(NS(=O)(=O)c2ccc(OCC(=O)NCc3ccco3)cc2)c1	1	4	2	7	39*	-4	22
O=C(/C=C/c1cc[n+](CC(=O)c2ccc3cccc4c3c2CC4)cc1)c1ccc2cccc3c2c1CC3	-7	22	-3	-5	71*	2	86*
CN(C)C(=O)c1cccc(-c2cnc3c(NC=O)cc(-c4ccccc4Cl)cn23)c1	-14	nt	-2	nt	nt	nt	nt
O=C(O)c1ccc(N/N=C/c2ccc(-c3cccc(Cl)c3)o2)cc1	5	16	0	5	65*	18	47*
O=C(NCCc1ccccc1)c1ccc2nc(-c3ccco3)c(-c3ccco3)nc2c1	3	8	2	5	60*	21	37*
CCCCCCCCCCS(=O)(=O)N/N=C/c1ccc(O)cc1	4	3	1	3	38*	-5	44*
Cc1cc(=O)oc2c(CN3CCCC3)c(O)c(Cl)cc12	1	13	2	8	8	10	nt
COCCNC(=O)C(Cc1c[nH]c2ccccc12)NC(=O)OCc1ccccc1 (stereo unspecified)	-6	1	-2	1	6	10	nt
COC(=O)Nc1nc(C)c(C(=O)c2ccccc2)s1	6	1	-1	1	5	2	nt
Cc1nc(S/C(=C\c2ccc(OCc3ccccc3Cl)cc2)C(=O)O)n[nH]1	-3	27	0	17	19	7	nt
COc1ccc(OC)c(CNC(=O)Cc2c(C(=O)O)[nH]c3ccc(Cl)cc23)c1	-2	4	2	10	-1	0	nt
O=S1(=O)CCC(=Nc2ccc(Cl)cc2)c2ccsc21	5	6	1	2	3	10	nt
O=C(CCCN1C(=O)/C(=C/c2ccco2)SC1=S)Nc1ccccc1C(=O)O	-8	18	-2	15	65*	5	4
CC1CCCC(C)N1/N=C/c1ccc(O)c(O)c1 (stereo unspecified)	3	5	5	4	45*	13	11

Screening results (PubChem)
